{
  "source": "PubChem BioAssay AID1851",
  "about": "(National Center for Advancing Translational Sciences (NCATS), 2009)",
  "note": "In all, about 16,000 compounds went through this assay and about 5,700 (36%) were called active. About 24% were inconclusive and are not listed. This is one part of the list. A number with no mark means an inactive call. The call rests on the fitted dose curve; in most records, active means well fitted curve in the direction sought with a large enough effect; inconclusive means small, poorly fitted or top-dose-only effect, or effect the other way; inactive means no such curve, though single readings can be large or run the other way. On the % scale 0 is the no-effect control and ±100 the full control effect.",
  "data": [
    {"molecular_target": "Cytochrome P450 1A2 (Homo sapiens) (UniProt P05177)", "sequence (P05177 whole entry, looked up)": "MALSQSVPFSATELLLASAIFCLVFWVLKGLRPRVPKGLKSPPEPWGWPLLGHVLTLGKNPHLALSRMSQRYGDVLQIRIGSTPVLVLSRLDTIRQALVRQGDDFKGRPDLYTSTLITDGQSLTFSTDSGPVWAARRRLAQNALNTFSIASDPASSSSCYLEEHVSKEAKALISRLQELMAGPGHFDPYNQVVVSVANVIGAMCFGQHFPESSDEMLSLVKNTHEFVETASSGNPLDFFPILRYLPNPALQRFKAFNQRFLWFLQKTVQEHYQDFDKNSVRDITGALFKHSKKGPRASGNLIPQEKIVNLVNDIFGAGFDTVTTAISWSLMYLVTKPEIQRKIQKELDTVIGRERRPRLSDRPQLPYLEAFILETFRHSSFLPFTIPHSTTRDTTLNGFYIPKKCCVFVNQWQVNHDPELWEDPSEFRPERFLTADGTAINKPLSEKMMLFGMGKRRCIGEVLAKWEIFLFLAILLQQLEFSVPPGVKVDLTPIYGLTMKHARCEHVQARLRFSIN", "assay": "Cytochrome panel assay with activity outcomes", "details": "recombinant CYP, pro-luciferin dealkylation, luminescence, p450-cyp1a2; series mostly up to 57.1 µM; activity, negative = inhibition: at the top concentration", "values": [
      {"smiles": "COCC(=O)N1CCC2(CCCN(C(=O)Nc3cccc(F)c3)C2)CC1", "AC50": "inactive"},
      {"smiles": "CCNS(=O)(=O)c1ccc(NS(C)(=O)=O)cc1", "activity, negative = inhibition": "-6.6%"},
      {"smiles": "Cc1ncc(CSC(=N)N)n1Cc1ccccc1", "activity, negative = inhibition": "-2.06% [at 11.4 µM]"},
      {"smiles": "O=C1C2Sc3[nH]c(=O)sc3C(c3ccccc3)C2C(=O)N1c1ccccc1", "note": "(stereo unspecified)", "activity, negative = inhibition": "-9.7%"},
      {"smiles": "Cc1ccc(SCCCn2cnc3ccccc3c2=O)cc1", "AC50": "3160 nM (active)"},
      {"smiles": "OC[C@@H]1O[C@@H](n2cnc3c(NC4CCCC4)ncnc32)[C@@H](O)[C@H]1O", "activity, negative = inhibition": "-3.56%"},
      {"smiles": "CCOC(=O)Cn1nnc2c(sc3nc4c(c(-c5ccc(Cl)cc5)c32)CCC4)c1=O", "AC50": "3160 nM (active)"},
      {"smiles": "CC(=O)NNc1nc2ccccc2s1", "AC50": "11200 nM (active)"},
      {"smiles": "O=C(O)CSc1ncccc1[N+](=O)[O-]", "activity, negative = inhibition": "2.52% [at 11.4 µM]"},
      {"smiles": "CNc1csc(C)c(C)c1=O", "AC50": "10000 nM (active)"},
      {"smiles": "CCCn1c(C)nc2c(c1=O)c1nc3ccccc3nc1n2CCC1=CCCCC1", "AC50": "25100 nM (active)"},
      {"smiles": "Cc1[nH]nc(Nc2ccccc2)c1[N+](=O)[O-]", "AC50": "1000 nM (active)"},
      {"smiles": "CN(C)Cc1ccccc1-c1nc(NCc2cccs2)c2ccccc2n1", "AC50": "1000 nM (active)"},
      {"smiles": "O=C(Nc1ccccn1)c1ccco1", "AC50": "11200 nM (active)"},
      {"smiles": "Cc1ccnc(NS(=O)(=O)c2ccc(N=[N+]=[N-])cc2)n1", "activity, negative = inhibition": "-6.01% [at 11.4 µM]"},
      {"smiles": "CC1(C)Oc2cc(N)c([N+](=O)[O-])cc2O1", "AC50": "8910 nM (active)"},
      {"smiles": "O=C(/C=C/c1cccc(Cl)c1)Nc1ccncc1", "AC50": "2000 nM (active)"},
      {"smiles": "Cn1cccc1C(=O)N1CCC2(CC1)CN(c1ccncc1)C2", "activity, negative = inhibition": "0.971%"},
      {"smiles": "CC1CCCCN1c1nc(-c2ccncc2)nc2ccccc12", "note": "(stereo unspecified)", "AC50": "355 nM (active)"},
      {"smiles": "CCCCSc1nnc(-c2cc3c(C(F)(F)F)nn(C)c3s2)n1C", "AC50": "14100 nM (active)"},
      {"smiles": "CCOC(=O)C1=C(C)NC2=C(C(=O)C(C(=O)OCC)C(c3ccc(OC)cc3)C2)C1c1ccccn1", "note": "(stereo unspecified)", "activity, negative = inhibition": "-24.6%"},
      {"smiles": "O=C(NC1CCCC1)C(c1ccc(F)cc1)N(Cc1ccc(F)cc1)C(=O)c1ccn[nH]1", "note": "(stereo unspecified)", "activity, negative = inhibition": "-5.3%"},
      {"smiles": "FC(F)(F)c1cc(CN2CCC3(CCNCC3)CC2)cc(C(F)(F)F)c1", "activity, negative = inhibition": "-9.83%"},
      {"smiles": "COc1ccc(C(=O)Nc2cccc(/C(C)=N/NC(=O)c3ccc([N+](=O)[O-])cc3)c2)cc1OC", "activity, negative = inhibition": "-13.8%"},
      {"smiles": "COc1cccc(/C=N/NC(=O)CO/N=C(\\C)c2cccs2)c1OC", "AC50": "1410 nM (active)"},
      {"smiles": "COc1ccccc1-c1ccc2ncnc(NCc3ccccc3)c2c1", "AC50": "2000 nM (active)"},
      {"smiles": "O=C(O)c1cc(C(=O)O)nc(C(=O)O)c1", "activity, negative = inhibition": "-9.81% [at 11.4 µM]"},
      {"smiles": "CSc1nncc(/C(C)=N\\Nc2ccccc2)n1", "AC50": "12600 nM (active)"},
      {"smiles": "COc1cccc(NC(=O)CSc2nnc(CN3CCOCC3)n2C)c1", "activity, negative = inhibition": "-3.9%"},
      {"smiles": "Clc1ccc2[nH]cc(-c3nnnn3-c3ccccc3)c2c1", "AC50": "7940 nM (active)"},
      {"smiles": "Cc1cc2nc(CCN(C(=S)NCC(C)C)C3CCCC3)[nH]c2cc1C", "AC50": "3160 nM (active)"},
      {"smiles": "COCCNc1nc(-c2ccccc2C)nc2ccccc12", "AC50": "1260 nM (active)"},
      {"smiles": "O=C(NCC1COc2ccccc2O1)C1CCN(S(=O)(=O)c2cccc3nsnc23)CC1", "note": "(stereo unspecified)", "activity, negative = inhibition": "-7.72%"},
      {"smiles": "COc1cc(N=c2ssnc2Cl)cc(OC)c1OC", "AC50": "3160 nM (active)"},
      {"smiles": "COc1ccc(NC(=O)CSc2nc(C)c3c(c2C#N)CCCC3)cc1", "AC50": "2510 nM (active)"},
      {"smiles": "CC(C/C=N/NC(=O)COc1cc(Cl)ccc1Cl)c1ccccc1", "note": "(stereo unspecified)", "AC50": "562 nM (active)"},
      {"smiles": "O=[N+]([O-])c1ccccc1N/N=C/c1c[nH]c2ccccc12", "AC50": "5620 nM (active)"},
      {"smiles": "CCOC(=O)C(CC)(CC)C(=O)/C=C/c1ccc(Br)cc1", "AC50": "2510 nM (active)"},
      {"smiles": "COCCNc1ncnc2ccc(-c3ccccc3OC)cc12", "AC50": "2000 nM (active)"},
      {"smiles": "CC(C)=CCc1c(C)nc2ccccc2c1C(=O)O", "activity, negative = inhibition": "-22.6%"},
      {"smiles": "Cc1ccc(NC(=O)N/C=C/c2ccco2)cc1C", "AC50": "7080 nM (active)"},
      {"smiles": "NC(=O)c1ccc(-c2ncc(-c3ccccc3)o2)cc1", "AC50": "631 nM (active)"},
      {"smiles": "COc1ccc(-c2cc([C@H](O)[C@@H]3CCCCN3)c3ccccc3n2)cc1", "activity, negative = inhibition": "-11% [at 2.29 µM]"},
      {"smiles": "CC(C(=O)NC1CCCC1)N(C(=O)c1snc(C(N)=O)c1N)c1ccc2c(c1)OCCO2", "note": "(stereo unspecified)", "activity, negative = inhibition": "-27.6%"},
      {"smiles": "CC(C)c1ccc(C(=O)CC2(O)C(=O)N(CN3CCOCC3)c3ccccc32)cc1", "note": "(stereo unspecified)", "activity, negative = inhibition": "-15.9%"},
      {"smiles": "CCO[C@H](c1cc(OC)cc([N+](=O)[O-])c1OC)[C@H](C)/C=C\\CC(=O)OC", "activity, negative = inhibition": "1.93% [at 11.4 µM]"}
    ]}
  ]
}
